Screening data (PubChem)
Compounds with a hit are over-represented: about 21% of the library has one in this group of screens.
IL-1B inflam inh – blocks inflammasome-driven IL-1 beta release | THP-1 LPS/ATP IL-1B secretion, AlphaLISA, 16 h; stronger effect = lower value | activity change, % at 57.5 µM | 360,000 compounds, 4.7% hits | AID 743279; in the data active means activity change below about -50%; inconclusive means mostly about -30% to -49%; further: on the % scale 0 is the no-effect control and ±100 the full control effect
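THP-1 cells pretreated 1 hr with compounds (up to 57.5 uM final), then stimulated with LPS (250 ng/mL final) plus ATP (1.25 mM final); secreted IL-1B measured by AlphaLISA after 16 hr, decreased signal indicating inhibition.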
DT40 TDP1 CPT – growth inhibition of DT40 Tdp1-/-;hTDP1 cells with camptothecin (screen for TDP1 inhibitors); chicken DT40 Tdp1-/-;hTDP1 cells + 20 nM CPT, ATP luminescence, 48 h; Potency, µM (top dose mostly 46.2 µM), for inactives: at the highest dose activity change, negative = growth inhibition, most hits filed as inhibitors; 420,000 compounds, 12% hits; further: potency means the concentration at half of the fitted maximal effect; on the % scale 0 is the no-effect control and ±100 the full control effect; nearly all actives have a fitted effect of over 55% in size
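Chicken DT40 Tdp1-/- cells stably complemented with human TDP1 were seeded at 400 cells/well in medium containing 20 nM camptothecin, exposed to pin-transferred compounds, and grown at 37 °C for at least 48 hr. Viability was read as ATP luminescence.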
D3 ag – D3 dopamine receptor (human) agonism. P35462. 410,000 compounds, 0.58% hits. D3R DiscoveRx beta-arrestin cells, luminescence, 90 min. max activation, %; in the data active means max activation above about 30%; further: 0% is about no effect
Target sequence (P35462 whole entry, looked up): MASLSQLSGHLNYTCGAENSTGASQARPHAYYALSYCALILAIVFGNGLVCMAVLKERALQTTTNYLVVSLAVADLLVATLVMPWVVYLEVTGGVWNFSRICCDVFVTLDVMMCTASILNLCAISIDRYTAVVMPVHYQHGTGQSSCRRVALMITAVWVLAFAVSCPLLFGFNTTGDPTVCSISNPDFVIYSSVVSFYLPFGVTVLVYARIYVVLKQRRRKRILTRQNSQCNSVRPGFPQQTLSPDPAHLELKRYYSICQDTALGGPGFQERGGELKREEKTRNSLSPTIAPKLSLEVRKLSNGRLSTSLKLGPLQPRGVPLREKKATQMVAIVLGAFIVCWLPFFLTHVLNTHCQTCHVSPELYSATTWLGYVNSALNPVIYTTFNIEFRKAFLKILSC
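Agonist-mode cell screen: cells plated at 1500/well and incubated overnight at 37 °C, then exposed to library compounds for 90 min at 37 °C. Detection reagent was added for 30–60 min at room temperature, and luminescence was read.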
DT40 TDP1 no CPT – qHTS for Inhibitors of human tyrosyl-DNA phosphodiesterase 1 (TDP1): qHTS in cells in absence of CPT; AID 686978, 2013; 420,000 compounds, 15% hits; DT40 Tdp1-/- hTDP1 cells, no CPT, ATP luminescence, 48 h; Potency, µM (doses to about 46.2 µM), for the others: top-dose activity change, negative = growth inhibition, actives largely listed as inhibitors; further: potency means the concentration at half of the fitted maximal effect; on the % scale 0 is the no-effect control and ±100 the full control effect; nearly all actives have a fitted effect of over 55% in size
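Growth kinetics read by CellTiter-Glo luminescence after ≥48 hr at 37 °C. Cells: DT40 Tdp1-/- stably carrying human TDP1, 400 per well, compound exposure in the absence of CPT (DMSO vehicle).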
D3 antag – D3 dopamine receptor (human) antagonism; D3R cells, DiscoveRx beta-arrestin luminescence, antagonist mode; stronger effect = lower value; P35462; 360,000 compounds, 2.5% hits; max response, negative = inhibition, %; in the data active means max response below about -50%; inconclusive means no clear call, values can overlap the other calls; further: on the % scale 0 is the no-effect control and ±100 the full control effect
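Cells expressing the human receptor were seeded at 1500 cells/well, incubated overnight at 37 degrees C in 5% CO2, then exposed to library compounds with dopamine controls for 90 minutes at 37 degrees C before luminescent detection.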
ClpP mod – qHTS Assay for Activators of ClpP. purified B. subtilis ClpP, FRET peptide cleavage, 20 min. Potency, µM (doses to about 57.5 µM), for the others: top-dose activity change, negative = active. 340,000 compounds, 1.9% hits. AID 651965, 2013; active means well fitted falling curve with a large enough effect; inconclusive means small, poorly fitted or top-dose-only effect; inactive means no such curve, though single readings can be large or run the other way; further: potency means the concentration at half of the fitted maximal effect; the source files actives as falling curves though it sought activators and does not explain the sign; nearly all actives have a fitted effect of over 65% in size
Target sequence (P80244 whole entry, looked up): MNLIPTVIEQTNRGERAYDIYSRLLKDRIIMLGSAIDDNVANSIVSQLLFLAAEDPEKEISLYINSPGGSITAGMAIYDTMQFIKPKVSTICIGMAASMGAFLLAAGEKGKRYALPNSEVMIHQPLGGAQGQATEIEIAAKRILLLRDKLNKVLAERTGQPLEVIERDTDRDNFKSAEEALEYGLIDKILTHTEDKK
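ClpP 10 microg/mL final, pH 8 Tris/KCl buffer with BSA, glycerol, Tween-20; compound pinned in; FRET-FV substrate; RT 20 min; Ex320/Em430; ΔFRET vs ADEP 5.8 microM, DMSO, no enzyme.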
Starred values were filed as active, the others as inactive; i = inactive; ? = inconclusive; nt = no result given. Unless noted, the call rests on the fitted dose curve; in most records, active means well fitted inhibition curve with a large enough effect; inconclusive means small, poorly fitted or top-dose-only effect; inactive means flat fitted curve, though single readings scatter.

SMILES | IL-1B inflam inh | DT40 TDP1 CPT | D3 ag | DT40 TDP1 no CPT | D3 antag | ClpP mod
Cc1sc2nc(CN3CCOCC3)nc(NS(=O)(=O)c3ccccc3)c2c1C | 3.9 | -13.8% | 7.0 | -5.9% | 0.0 | -1.2%
Cn1cc(/C=N/n2cnc3scc(-c4ccc(Cl)cc4)c3c2=O)c2ccccc21 | 141.6 | 0.581µM* | -4.1 | 0.82µM* | -26.6 | -14.2%
Cc1ccccc1-c1nnn(C/C(N)=N/O)n1 | -7.4 | 1.2% | -8.1 | 12.0% | 9.0 | -2.0%
CCOC(=O)C1CCCCN1Cc1ccc(F)cc1 (configuration not stated) | -5.8 | 1.0% | -0.1 | -8.4% | 2.8 | -0.4%
CCCc1c(C)[nH]c2ccccc2c1=O | -1.7 | ? | 1.3 | ? | 37.1 | -7.3%
NC(=O)C1(Nc2ccccc2)CCCC1 | 1.9 | -13.4% | -1.2 | -2.5% | -14.5 | 0.8%
CC(C)Oc1cccc(C(=O)Nc2ccc3oc(-c4cccc(Cl)c4)nc3c2)c1 | nt | ? | 9.2 | 16.4µM* | nt | ?
O=C(NCCN1CCOCC1)c1cccc(S(=O)(=O)N(Cc2ccccc2)c2ccccc2)c1 | 5.4 | ? | -4.1 | -26.6% | 0.8 | 0.5%
Cc1ccc(-n2[nH]c3c4c(ccc3c2=O)C(=O)c2ccccc2C4=O)cc1 | -3.9 | -7.8% | -7.6 | -20.9% | 0.0 | 0.8%
O=C(Cc1cccs1)Nc1nc(-c2ccccc2)cs1 | -69.9* | 23.1µM* | -0.8 | 8.2µM* | 39.8 | -1.2%
CC(=O)Nc1ccc(Nc2nc(-c3sc(C)nc3C)cs2)cc1 | -50.4* | 16.4µM* | -3.4 | ? | -3.4 | -1.7%
CCOC(=O)c1c(NC(=O)CS(=O)(=O)c2cn(CC)c3ccccc23)sc2c1CCCCC2 | 26.8 | 20.6µM* | 5.7 | ? | -23.2 | -11.6%
O=C(CSc1ccccn1)Nc1ccc(F)c([N+](=O)[O-])c1 | -76.2* | ? | -3.9 | ? | 2.3 | 1.1%
COc1cccc(NC(=O)c2nc(S(C)(=O)=O)ncc2Cl)c1 | -100.9* | 1.03µM* | -33.3 | 0.651µM* | -108.7* | -1.8%
CCOC(=O)C(C)/C(C)=N/NC(N)=S (configuration not stated) | -60.1* | 18.4µM* | -1.5 | ? | 13.0 | -2.1%
COc1ccc(C2CC(c3ccc4ccccc4c3OC(C)=O)=NN2C(C)=O)cc1 (configuration not stated) | -26.4 | 10.3µM* | 7.6 | 9.2µM* | 8.1 | nt
O=C(Nc1ccc(C(F)(F)F)cc1)N1CCC(N2CCCCC2)CC1 | nt | ? | -11.9 | -19.8% | nt | 2.7%
COc1ccc(OC)c(C(O)c2ncc(-c3cccc4ccccc34)[nH]2)c1 (configuration not stated) | 45.6 | 18.4µM* | -11.8 | 25.9µM* | -11.8 | 5.0%
COc1ccc(/C=C/c2ccc3cccc(O)c3n2)c(OC)c1OC | -90.8* | 9.2µM* | -26.3 | 10.3µM* | 0.0 | -10.9%
Cc1ccc(C)c(N=Cc2cc3c(cc2[N+](=O)[O-])OCO3)c1 | 0.6 | ? | -9.2 | ? | 14.4 | nt
COc1cccc(-c2nnc3n(Cc4ccc(F)cc4)c(=O)c4ccccc4n23)c1 | nt | ? | 0.5 | ? | nt | 3.7%
COC(=O)c1cc2oc(C)cc2n1Cc1cccc(Cl)c1 | nt | ? | 7.8 | ? | nt | -14.5%
COc1ccc(C2CC(c3ccc(OC)cc3O)=NN2C(=O)c2ccccc2)cc1 (configuration not stated) | -10.9 | 20.6µM* | 5.3 | 20.6µM* | 6.6 | nt
Cc1ccc(S(=O)(=O)c2c(N)n(CCN3CCOCC3)c3nc4ccccc4nc23)cc1C | ? | -3.2% | -6.8 | -4.0% | -1.5 | 28.2µM*
Cc1ccc(C(=O)NCCC2=CCCCC2)cc1S(=O)(=O)N1CCCCC1 | -57.8* | ? | -6.6 | ? | -3.8 | -3.1%
SMILES | IL-1B inflam inh | DT40 TDP1 CPT | D3 ag | DT40 TDP1 no CPT | D3 antag | ClpP mod
O=C1CC2(CCCCCC2)Oc2ccc(Cl)cc21 | 22.1 | 11.9% | 6.7 | -2.1% | -18.9 | 3.3%
Fc1ccc(Nc2nc(SCc3ccccc3F)nc3ccccc23)cc1 | nt | 16.4µM* | 16.0 | 16.4µM* | nt | ?
O=C(c1cnn(C(=O)c2cccc(S(=O)(=O)N3CCOCC3)c2)c1)c1ccccc1O | 10.4 | 1.2% | 3.9 | -2.8% | 9.9 | 1.2%
Cc1cc(C)cc(NC(=O)CN(c2cccc(C)c2C)S(=O)(=O)c2ccccc2)c1 | nt | 16.4µM* | 3.5 | 20.6µM* | nt | 2.3%
Cc1ccnc(NC(c2ccccc2)c2ccc3cccnc3c2O)c1 (configuration not stated) | 99.4 | ? | 13.0 | 20.6µM* | -12.1 | nt
C=CCN(C(=O)Nc1ccc(OC)cc1)c1nnc(-c2ccncc2)s1 | 10.8 | -11.6% | 0.2 | ? | -7.7 | nt
CC(=O)Nc1ccc(Oc2sc(C(=O)c3ccccc3)c(N)c2C#N)cc1 | -59.7* | ? | -0.5 | ? | -2.5 | 0.3%
CN(Cc1ccccc1)c1ccc(-c2nc(-c3ccco3)no2)cc1[N+](=O)[O-] | nt | ? | 10.1 | ? | nt | 1.7%
COc1ccc(C(NC(=O)C2CCN(CCCc3ccccc3)CC2)c2ccccn2)cc1 (configuration not stated) | -5.0 | 1.3% | 6.2 | -4.8% | -22.0 | 2.6%
CC(NC(=O)/C(C#N)=C/c1ccc([N+](=O)[O-])o1)c1ccccc1 (configuration not stated) | -104.6* | 0.651µM* | -6.8 | 0.731µM* | -96.0* | -1.5%
O=C(COc1ccc(-n2cnnn2)cc1)Nc1cc(Cl)cc(Cl)c1 | 0.7 | -22.3% | -8.6 | ? | -19.8 | -5.4%
CN(Cc1ccccc1)c1ccc(/C=C/c2nc3ccccc3s2)cc1 | nt | 0.316µM* | nt | 0.1µM* | nt | -0.4%
CCOC(=O)c1ccc(N2C(=O)c3n[nH]c(-c4ccco4)c3C2c2ccc(OCC)cc2)cc1 (configuration not stated) | nt | ? | 7.6 | 16.4µM* | nt | -11.0%
Cc1ccc(CN2CCC(n3nccc3NC(=O)c3ccccc3C)CC2)o1 | -18.6 | -3.3% | -7.4 | 2.9% | -17.0 | -1.1%
Cc1cc(Nc2ccccc2)n(C(=O)c2ccc(Cl)cc2)n1 | 15.0 | -10.2% | 2.9 | -17.3% | 5.5 | -1.3%
